Assay outcomes (PubChem)
GRIN3A LBD mod: binders of NR3A ligand-binding domain, primary screen, biophysical, differential scanning fluorimetry, uHTS; Glutamate receptor ionotropic, NMDA 3A (GRIN3A) ligand-binding domain; NR3A LBD differential scanning fluorimetry, Tm shift; 0% = protein alone, 100% = glycine-bound protein; Tm shift relative to glycine control, % at 25 µM; 340,000 tested, 2.5% active;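 active means melting temperature shift of at least 10% of the positive control shift, at one fixed dose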
proKLK7 act: proKLK7 zymogen activators, primary screen, biochemical, fluorescence intensity | activation, % at 7 µM | purified proKLK7, EDANS-DABCYL substrate fluorescence; 100% is mature enzyme control, 0% vehicle | 370,000 tested, 0.9% active | AID 652039, 2013;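 active means activation above the mean of all tested compounds plus 3 SD, computed per campaign excluding outliers beyond control limits, cut at about 13% in these data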
AHR activator: AHR activators, primary screen, cell-based, luminescence, luciferase reporter, human. AHR-responsive luciferase reporter cells. Aryl hydrocarbon receptor (Homo sapiens), P35869. 320,000 tested, 2.5% active. activation, % at 5 µM; in the data active means activation above about 47%;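 further: 0% = vehicle wells and 100% = reference agonist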
ADAM17 inh: ADAM17 inhibitors, primary screen, biochemical, QFRET; recombinant ADAM17, EDANS/DABCYL FRET peptide cleavage; inhibition, % at 6.95 µM; 370,000 tested, 0.83% active;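 active means inhibition above the mean of compounds lying between control limits plus 3 SD, set per campaign, cut at about 8.5% in these data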;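 further: 0% = DMSO-only wells as the low control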
rCAG RNA binder: binders of r(CAG) RNA repeats, primary screen, biochemical, fluorescence; 370,000 tested, 1.3% active; r(CAG) RNA repeat, TO-PRO-1 dye displacement fluorescence; inhibition, % at 3 µM;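 active means inhibition above the plate cutoff, the mean of all test compounds on that plate plus 3 SD, cut at about 35% in these data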;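 further: 0% = DMSO alone and 100% = 100 µM mitoxantrone as full dye displacement; higher means more dye released from RNA so lower well fluorescence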
ADAM10 inh: human ADAM10 inhibitors, primary screen, biochemical, QFRET, HTS. Disintegrin and metalloproteinase domain-containing protein 10 (Homo sapiens), O14672. recombinant ADAM10, EDANS/DABCYL FRET peptide cleavage, 3 h. inhibition, % at 7 µM. 370,000 tested, 0.62% active;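 active means inhibition above a per-campaign cutoff equal to the mean of compounds falling between control-based bounds plus 3 SD, cut at about 20% in these data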;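 further: 0% = DMSO wells while the 100% control is not disclosed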
Target sequence (O14672 214-748 limits assumed): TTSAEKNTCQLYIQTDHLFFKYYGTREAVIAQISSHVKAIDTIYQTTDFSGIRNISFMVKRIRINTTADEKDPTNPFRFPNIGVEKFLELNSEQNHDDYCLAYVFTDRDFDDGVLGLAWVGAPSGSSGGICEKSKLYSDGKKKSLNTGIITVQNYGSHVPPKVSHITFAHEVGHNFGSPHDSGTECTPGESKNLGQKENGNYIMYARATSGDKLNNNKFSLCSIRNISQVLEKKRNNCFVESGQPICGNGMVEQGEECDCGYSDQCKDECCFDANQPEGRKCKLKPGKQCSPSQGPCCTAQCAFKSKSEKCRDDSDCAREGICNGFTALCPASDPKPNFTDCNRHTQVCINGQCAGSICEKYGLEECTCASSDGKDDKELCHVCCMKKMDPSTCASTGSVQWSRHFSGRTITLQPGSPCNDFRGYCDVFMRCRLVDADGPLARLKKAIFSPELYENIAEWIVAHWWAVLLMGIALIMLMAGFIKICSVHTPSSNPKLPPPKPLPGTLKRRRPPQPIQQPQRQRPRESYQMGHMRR
AHR act cf: AHR activators, confirmation, cell-based, luminescence, luciferase reporter, human. AID 2845, 2010. 2,300 tested, 87% active. human cells, AHR-responsive luciferase reporter. shares compounds with AHR activator. activation, % at 9 µM; in the data active means activation above about 49%;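 further: HepG2 hepatoma cells carrying a DRE-driven firefly luciferase reporter; 0% = vehicle wells and 100% = reference agonist wells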
PXR act counter: human PXR activators, counter-screen for AHR activator project, cell-based, luciferase luminescence. shares compounds with AHR activator. cell-based PXR reporter. activation, % at 11.6 µM. 2,300 tested, 88% active; in the data active means activation above about 11%;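 further: human hepatoma DPX-2 cells expressing full-length human PXR; 0% = DMSO and 100% = reference agonist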
Active calls of the source: *. In the library only some 7% were active in any assay of this set; here they are far more common.

What do the screens show for `CCOc1ccc(NC(=S)NC(=O)c2c(Cl)c(C)nn2C)c([N+](=O)[O-])c1`?
GRIN3A LBD mod: 2; proKLK7 act: 0; AHR activator: 1; ADAM17 inh: -3; rCAG RNA binder: 1; ADAM10 inh: 3

How did COc1cc(/C=N/Nc2nc3ccccc3[nH]2)cc(OC)c1O do in these assays?
GRIN3A LBD mod: -2; proKLK7 act: -9; AHR activator: 81*; ADAM17 inh: -9; rCAG RNA binder: 1; ADAM10 inh: -33; AHR act cf: 17; PXR act counter: 6

Results for Cc1nn(-c2ccccc2)c(C)c1/C=N/Nc1nc2ccccc2[nH]1 ?
GRIN3A LBD mod: -8; proKLK7 act: -1; AHR activator: 181*; ADAM17 inh: 2; rCAG RNA binder: 5; ADAM10 inh: 7; AHR act cf: 34; PXR act counter: 26*

How did O=C(O)C1Cc2c([nH]c3ccccc23)C(c2ccc3c(c2)OCO3)N1 (stereo not given) do in these assays?
GRIN3A LBD mod: -4; proKLK7 act: 0; AHR activator: 90*; ADAM17 inh: -14; rCAG RNA binder: 4; ADAM10 inh: -46; AHR act cf: 73*; PXR act counter: 12*

Results for CC(C)Cn1c(/C=C/c2ccccc2)nc2ccccc21 ?
GRIN3A LBD mod: -2; proKLK7 act: 2; AHR activator: 84*; ADAM17 inh: -312; rCAG RNA binder: -1; ADAM10 inh: inactive; AHR act cf: 119*; PXR act counter: 68*

Results for CC(=O)c1ccc(NC(=O)CN2C(=O)/C(=C/C(C)=C/c3ccccc3)SC2=S)cc1 ?
GRIN3A LBD mod: 8; proKLK7 act: 0; ADAM17 inh: 3; rCAG RNA binder: 23; ADAM10 inh: 8

Results for COc1cc(-c2coc3c(C(=O)NCc4ccc(C(F)(F)F)cc4)cccc23)ccc1O ?
proKLK7 act: 0; ADAM17 inh: 4; rCAG RNA binder: 9; ADAM10 inh: 13

Results for COc1ccccc1-c1nc(-c2ccccn2)no1 ?
GRIN3A LBD mod: -1; proKLK7 act: -1; AHR activator: 113*; ADAM17 inh: -5; rCAG RNA binder: 1; ADAM10 inh: -25; AHR act cf: 118*; PXR act counter: 6

How did OCCN1CCN(c2cc(C(F)(F)F)nc3c(F)cccc23)CC1 do in these assays?
GRIN3A LBD mod: 0; proKLK7 act: 0; AHR activator: -1; ADAM17 inh: 0; rCAG RNA binder: -3; ADAM10 inh: 0

Results for Cc1ccc(-n2sc3ccccc3c2=O)cc1 ?
GRIN3A LBD mod: 3; proKLK7 act: 0; AHR activator: 80*; ADAM17 inh: 1; rCAG RNA binder: 0; ADAM10 inh: 1; AHR act cf: 74*; PXR act counter: 30*

What do the screens show for `COc1ccc(-c2ccc3c(n2)CCCN3S(=O)(=O)c2cccs2)cc1`?
proKLK7 act: -1; ADAM17 inh: -14; rCAG RNA binder: 4; ADAM10 inh: -75

Results for COc1ccccc1N=CC1=C(O)CC(c2ccccc2)CC1=O (stereo not given) ?
GRIN3A LBD mod: -1; proKLK7 act: -2; AHR activator: 100*; ADAM17 inh: 0; rCAG RNA binder: -1; ADAM10 inh: -11; AHR act cf: 94*; PXR act counter: 13*

Results for O=C(Nc1ccc(Cl)c(Cl)c1)Nc1ccc([N+](=O)[O-])cn1 ?
GRIN3A LBD mod: -14; proKLK7 act: 0; AHR activator: 91*; ADAM17 inh: -2; rCAG RNA binder: 0; ADAM10 inh: 0; AHR act cf: 86*; PXR act counter: 8

Results for CCCC1CCC2(CC1)CCC2OC(=O)Nc1ccc(F)cc1 (stereo not given) ?
ADAM17 inh: 0; ADAM10 inh: 6

What do the screens show for `CC(=O)c1c(O)c(C)c(O)c2c1OC1=Cc3c(c(C)nn3C)C(=O)C12C` (stereo not given)?
proKLK7 act: 0; ADAM17 inh: -1; rCAG RNA binder: 6; ADAM10 inh: -1

What do the screens show for `COc1ccc(C(=O)O/N=C(\N)c2ccccc2)c(OC)c1`?
GRIN3A LBD mod: -9; proKLK7 act: 0; AHR activator: 97*; ADAM17 inh: 3; rCAG RNA binder: -3; ADAM10 inh: 3; AHR act cf: 56*; PXR act counter: 4

What do the screens show for `Cc1ccc(C(=O)OCN2C(=O)c3ccccc3C2=O)c(O)c1`?
GRIN3A LBD mod: 1; proKLK7 act: 0; AHR activator: 4; ADAM17 inh: 0; rCAG RNA binder: 2; ADAM10 inh: 2

How did Cc1ccc2nc(SCC(=O)c3ccc(Cl)s3)[nH]c2c1 do in these assays?
GRIN3A LBD mod: -2; proKLK7 act: 0; AHR activator: 86*; ADAM17 inh: -1; rCAG RNA binder: 8; ADAM10 inh: 2; AHR act cf: 45; PXR act counter: 46*

Results for Fc1ccccc1Nc1nc2ccccc2n2nnnc12 ?
GRIN3A LBD mod: -3; proKLK7 act: 2; AHR activator: 96*; ADAM17 inh: -10; rCAG RNA binder: 4; ADAM10 inh: -37; AHR act cf: 74*; PXR act counter: 11*

How did CCN1CCn2c3c(c4cc(C)ccc42)CCCC31 (stereo not given) do in these assays?
GRIN3A LBD mod: -3; proKLK7 act: 3; AHR activator: 81*; ADAM17 inh: -8; rCAG RNA binder: -7; ADAM10 inh: -5; AHR act cf: 105*; PXR act counter: 11*

Results for O=C(Nc1ccccn1)c1ccc2ccccc2n1 ?
GRIN3A LBD mod: -3; proKLK7 act: 0; AHR activator: 84*; ADAM17 inh: -3; rCAG RNA binder: 2; ADAM10 inh: 8; AHR act cf: 168*; PXR act counter: 24*

Results for Cc1cc2c(cc1C)-n1nnnc1C(N(Cc1ccccc1)Cc1ccccc1)C(=O)N2 (stereo not given) ?
proKLK7 act: 1; ADAM17 inh: -4; rCAG RNA binder: 4; ADAM10 inh: -9

Results for CC1Cc2ccccc2N1C(=O)COc1ccc2c(c1)OCO2 (stereo not given) ?
GRIN3A LBD mod: -1; proKLK7 act: 0; AHR activator: 84*; ADAM17 inh: -1; rCAG RNA binder: 3; ADAM10 inh: -12; AHR act cf: 95*; PXR act counter: 66*

What do the screens show for `COc1ccc(C(F)(F)F)cc1NC(=O)C(OC(=O)CNC(=O)c1ccccc1)c1ccccc1` (stereo not given)?
ADAM17 inh: 1; ADAM10 inh: 6
